Drawing on PubChem BioAssay AID2283312 (EPA ToxCast), this text covers outcome and AC50 for ten molecules.

Inconclusive results are not listed. The source made the active and inactive calls. Rule for the calls: active = hit-call score of the fitted dose curve at least 0.9, where 1 is the maximum; inconclusive = response in the unintended direction; inactive = score below 0.9.

Sequence of rat Vasoactive Intestinal Peptide Receptor (VIP), Non-selective Binding, Vipr1 (gene 24875) (P30083 whole entry, looked up): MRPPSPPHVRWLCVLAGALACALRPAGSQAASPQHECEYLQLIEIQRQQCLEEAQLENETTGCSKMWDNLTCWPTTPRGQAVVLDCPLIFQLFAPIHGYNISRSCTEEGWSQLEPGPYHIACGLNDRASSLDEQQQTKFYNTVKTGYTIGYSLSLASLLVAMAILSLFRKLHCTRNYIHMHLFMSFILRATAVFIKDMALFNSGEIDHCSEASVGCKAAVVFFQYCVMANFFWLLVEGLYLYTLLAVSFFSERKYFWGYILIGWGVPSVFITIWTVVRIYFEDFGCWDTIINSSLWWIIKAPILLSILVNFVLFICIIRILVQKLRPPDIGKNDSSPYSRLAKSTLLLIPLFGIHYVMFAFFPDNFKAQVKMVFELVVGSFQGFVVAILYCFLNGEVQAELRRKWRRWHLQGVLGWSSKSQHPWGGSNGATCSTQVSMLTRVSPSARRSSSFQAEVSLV

The test has as its target rat Vasoactive Intestinal Peptide Receptor (VIP), Non-selective Binding, Vipr1 (gene 24875) (UniProt P30083). Kind of test: NVS_GPCR_rVIP_NonSelective: NovaScreen (NVS) G Protein-Coupled Receptor Assay for rat Vasoactive Intestinal Peptide Receptor (VIP), Non-selective Binding. The protocol:
NVS_GPCR_rVIP_NonSelective is a biochemical, single-readout assay that uses extracted gene-proteins from Rat forebrain membranes in a tissue-based cell-free assay. Measurements were taken 1 hour after chemical dosing in a 96-well plate.NVS_GPCR_rVIP_NonSelective is one of one assay component(s) measured or calculated from the NVS_GPCR_rVIP_NonSelective assay. It is designed to make measurements of radioligand binding, a form of binding reporter, as detected with scintillation counting signals by Filter-based radiodetection technology.Data from the assay component NVS_GPCR_rVIP_NonSelective was analyzed into 1 assay endpoint. This assay endpoint, NVS_GPCR_rVIP_NonSelective, was analyzed in the positive analysis fitting direction relative to DMSO as the negative control and baseline of activity. Using a type of binding reporter, loss-of-signal activity can be used to understand changes in the binding as they relate to the gene Vipr1. Furthermore, this assay endpoint can be referred to as a primary readout, because the performed assay has only produced 1 assay endpoint. To generalize the intended target to other relatable targets, this assay endpoint is annotated to the gpcr intended target family, where the subfamily is secretin receptor.
Binding assays used specific radioligands (tritiated, iodinated) with non-radioactive competitive displacement ligands in agonist or antagonist protocols (as indicated) and various reference compounds and inhibitors to titrate specific binding to receptors and transporters. Most enzyme assays (CYPs, kinases, phosphatases, proteases, HDACs) used recombinant protein and specific substrates (fluorescence mostly, some colorimetric and radioactive) and inhibitors, followed by a biochemical separation of substrate and product. All assays for the biochemical HTS were initially run in duplicate at a single concentration (10 uM for CYP450 assays and 25 uM for all others). Assay-chemical combinations meeting a pre-defined threshold (e.g., 30% inhibition and other criteria defined below) were then run in singleton concentration-response format with maximum concentration of 20 uM for CYPs and 50 uM for all others. Each assay was run with positive and negative controls, and concurrent controls on every plate. The follow-up (secondary) screen tested active chemical-pairs in concentration series, as well as a few additional assays not tested in the primary screen, some selected negative inactives, and several cases re-run in the concentration series for confirmatory purposes.
In the case of `CC(C)N1C(=O)N(c2ccccc2)CSC1=NC(C)(C)C`, the molecule was called inactive. As for `CCC[CH2][Sn]([Cl])([CH2]CCC)[CH2]CCC`, the AC50 – broadly, the concentration at which the activity in the assay is half-maximal – is 7.97 µM (active). On to `CC[C@H](C)[C@H]1O[C@]2(C=C[C@@H]1C)C[C@@H]1C[C@@H](C/C=C(\C)[C@@H](O[C@H]3C[C@H](OC)[C@@H](O[C@H]4C[C@H](OC)[C@@H](NC)[C@H](C)O4)[C@H](C)O3)[C@@H](C)/C=C/C=C3\CO[C@@H]4[C@H](O)C(C)=C[C@@H](C(=O)O1)[C@]34O)O2`, for which the molecule was classed as inactive. Still for that read-out and setting: the entry for `CC(=O)[O][Hg][c]1ccccc1` is “inactive”; for `Oc1ccccc1-c1ccccc1` it is “inactive”; for `CCOP(=O)(OCC)Oc1nc(Cl)c(Cl)cc1Cl` it is “inactive”.

As for `C=C(C)C(=O)[O][Sn]([CH2]CCC)([CH2]CCC)[CH2]CCC`, the AC50 is 14.9 µM (active). For the molecule `Nc1c(Cl)c(F)nc(OCC(=O)O)c1Cl`, the molecule was called inactive. For `Cc1ccc(-c2c(Cl)nc(C#N)n2S(=O)(=O)N(C)C)cc1`, the molecule was called inactive.

For the molecule `COP(=S)(OC)Oc1nc(Cl)c(Cl)cc1Cl`, the result was inactive.
